{"source": "PubChem BioAssay AID1259416", "about": "(Broad Institute, 2018)", "note": "Out of some 69,000 compounds screened, about 2,600 (3.8%) were called active. This excerpt belongs to a sample that is enriched for actives. Values without a mark were called inactive. No stated cut-off is given here; in the data, active means activity change below about -70% (passing the limit was not always enough); inconclusive means no clear call, values can overlap the other calls.", "data": [{"test": "inhibitors of Toxoplasma growth in IFN-γ-primed hosts – cell-based, primary screen (AID 1259416);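 further: host cells are HeLa cells infected with Toxoplasma gondii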", "conditions": "Toxoplasma gondii growth in IFN-gamma-treated host cells; active compounds read low; concentration not given here", "values": [{"compound": "COc1ccc(OC)c(C(=O)c2ccc(Cl)cc2)c1", "activity change, negative = inhibition": "36.6%"}, {"compound": "Cc1nn(CC(=O)N(C)Cc2ccccc2)c(=O)c2nc(-c3ccccc3)sc12", "activity change, negative = inhibition": "-55.4%"}, {"compound": "COc1cc(NC(=O)Nc2cccc(CNC(=O)O[C@H]3CCOC3)c2)ccc1-c1cnco1", "activity change, negative = inhibition": "-72.9% (active)"}, {"compound": "CN(CCCc1ccccc1)C(=O)c1cc(CN2CCC(O)CC2)on1", "activity change, negative = inhibition": "6.96%"}, {"compound": "CSc1ccc(C2c3[nH]c4ccccc4c3CCN2C(=O)c2cc3ccccc3[nH]2)cc1", "note": "(stereo not given)", "activity change, negative = inhibition": "-96.3% (active)"}, {"compound": "CC(C)c1cc(C2CCN(C(=O)Cc3c[nH]c4ccccc34)CC2)[nH]n1", "activity change, negative = inhibition": "5.9%"}, {"compound": "Cc1nc(SCc2nc(C(c3ccccc3)c3ccccc3)no2)[nH]c(=O)c1C", "activity change, negative = inhibition": "-95.3% (active)"}, {"compound": "O=C(c1cccs1)N1CCn2c(Cn3cccn3)cnc2C1", "activity change, negative = inhibition": "3.34%"}, {"compound": "Cc1nc(-c2ccc(F)cc2)sc1-c1ccc(SCc2ccc(Br)cc2)nn1", "activity change, negative = inhibition": "-0.254%"}, {"compound": "Cc1c(C(=O)N2CCC3(CC2)CC(O)(c2nccs2)CO3)oc2ccccc12", "note": "(stereo not given)", "activity change, negative = inhibition": "-14.2%"}, {"compound": "O=C(CN1CCCC1=O)N1CCCC2(C=Cc3ccccc3O2)CC1", "note": "(stereo not given)", "activity change, negative = inhibition": "-13.8%"}, {"compound": "Cc1cc(Nc2cc(CN3CCOCC3)c3nc(C)c(Cc4ccc(Cl)cc4F)n3n2)n[nH]1", "activity change, negative = inhibition": "-78.1% (active)"}, {"compound": "Cc1ccc(C2(O)CCN(C(=O)c3noc(C)c3CO)CC2)nc1", "activity change, negative = inhibition": "-2.58%"}, {"compound": "CN1C(=O)c2cc(NC(=O)c3ccc4c(c3)OCO4)ccc2OC[C@@H]2O[C@H](CC(=O)O)CC[C@H]21", "activity change, negative = inhibition": "8.45%"}, {"compound": "Cc1nc(Nc2ccc(Cl)cc2)sc1C(=O)c1ccncc1", "activity change, negative = inhibition": "0.796%"}, {"compound": "O=c1[nH]c2ccccc2n1C1CCN(CCOc2ccccc2)CC1", "activity change, negative = inhibition": "-49.4%"}, {"compound": "CCCN1CCn2cc(C(=O)N3CCN(c4cccc(OC)c4)CC3)nc2C1", "activity change, negative = inhibition": "15%"}, {"compound": "COc1cccc(CC2(CO)CCN(c3ncnc4sccc34)CC2)c1", "activity change, negative = inhibition": "-61.2%"}, {"compound": "COCCn1c(C(=O)NCCCN(C)C)cc2c1c1ccccc1n2C", "activity change, negative = inhibition": "-12.8%"}, {"compound": "Cc1nc(C)n(C(=O)N2CCOCC2)n1", "activity change, negative = inhibition": "-8.09%"}, {"compound": "Cc1sccc1C(=O)N1CCC2(CC1)CC(NS(C)(=O)=O)C2", "activity change, negative = inhibition": "6.5%"}, {"compound": "Cc1ccc(C(=O)Nc2ccc(Oc3ccc(C(C)(C)C)cc3)nc2)cc1", "activity change, negative = inhibition": "-31.5%"}, {"compound": "CO[C@@H]1CN(C)C(=O)c2cc(NC(=O)NC3CCCCC3)ccc2OC[C@H](C)N(CC2CCOCC2)C[C@H]1C", "activity change, negative = inhibition": "-30.9%"}, {"compound": "CC(=O)Nc1ccc(Nc2nc(-c3nnc(-c4cccc(C)c4)o3)nc3ccccc23)cc1", "activity change, negative = inhibition": "494%"}, {"compound": "CN1CCN(C(=O)c2cncc(N3CCC4(CCOCC4)CC3)n2)CC1", "activity change, negative = inhibition": "-7.63%"}]}]}
